In the library only some 3.9% were active in any assay of this set; here they are far more common.
Anthrax LF inh2: Bacillus anthracis LF protease inhibitors, primary screen, biochemical, multiplex microsphere, MLPCN library; actives 0.12% (n = 360,000); Lethal factor (Bacillus anthracis), P15917; multiplex microsphere protease cleavage assay; inhibition, % at 10 µM; note: plate controls were buffer without enzyme for full effect and enzyme alone for no effect
Target sequence (P15917 whole entry, looked up): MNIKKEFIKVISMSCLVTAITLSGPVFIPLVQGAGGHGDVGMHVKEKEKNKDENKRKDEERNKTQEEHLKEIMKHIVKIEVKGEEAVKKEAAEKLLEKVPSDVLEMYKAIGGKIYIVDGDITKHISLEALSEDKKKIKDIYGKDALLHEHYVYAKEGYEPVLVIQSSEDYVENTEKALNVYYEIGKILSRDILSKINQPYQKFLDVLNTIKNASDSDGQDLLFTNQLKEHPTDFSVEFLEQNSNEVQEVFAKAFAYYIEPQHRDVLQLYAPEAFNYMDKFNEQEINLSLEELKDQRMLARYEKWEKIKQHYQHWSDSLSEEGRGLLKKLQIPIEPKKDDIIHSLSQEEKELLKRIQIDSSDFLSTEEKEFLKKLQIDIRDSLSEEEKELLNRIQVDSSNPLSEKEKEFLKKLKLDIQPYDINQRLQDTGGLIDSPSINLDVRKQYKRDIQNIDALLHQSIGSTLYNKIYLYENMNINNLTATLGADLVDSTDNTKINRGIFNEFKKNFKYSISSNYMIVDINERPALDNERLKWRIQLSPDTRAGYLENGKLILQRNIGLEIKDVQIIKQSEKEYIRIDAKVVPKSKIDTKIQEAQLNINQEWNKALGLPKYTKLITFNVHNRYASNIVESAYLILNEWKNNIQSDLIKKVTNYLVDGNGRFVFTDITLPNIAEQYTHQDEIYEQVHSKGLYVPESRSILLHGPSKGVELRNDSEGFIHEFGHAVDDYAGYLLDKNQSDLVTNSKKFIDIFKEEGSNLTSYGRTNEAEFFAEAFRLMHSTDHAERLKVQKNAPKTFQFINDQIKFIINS
BoNT-F LC inh: BoNT/F light chain protease inhibitors, primary screen, biochemical, flow cytometry, MLPCN library. Multiplex microsphere protease cleavage assay. inhibition, % at 10 µM. actives 0.22% (n = 360,000). AID 588497, 2011; in the data active = inhibition above about 35%, passing the limit was not always enough; inconclusive = no clear call, values can overlap the other calls; note: plate controls were buffer without enzyme for full effect and enzyme alone for no effect
MazEF act: activators of E. coli MazEF toxin-antitoxin RNase, primary screen, biochemical, fluorescence, uHTS; activation, % at 20 µM; AID 504720, 2011; FAM/BHQ RNA-DNA oligo cleavage fluorescence, 5 h; actives 0.32% (n = 350,000); in the data active = activation above about 50%
BoNT A protease: BoNT/A light chain protease inhibitors, primary screen, biochemical, flow cytometry, MLPCN library | Botulinum neurotoxin type A light chain protease (Clostridium botulinum A str. ATCC 3502) | multiplex microsphere protease substrate cleavage | inhibition, % at 10 µM | actives 0.17% (n = 360,000) | AID 588499, 2011; note: plate controls were buffer without enzyme for full effect and enzyme alone for no effect
Bead autofluor: flagged as autofluorescent in microsphere protease counterscreen | compound autofluorescence counterscreen, microsphere flow cytometry; active compounds read high | fluorescence intensity (no concentration beside the values) | actives 3.1% (n = 360,000) | AID 624483; in the data active = fluorescence intensity above about 16000; inconclusive = no clear call, values can overlap the other calls
BH1578 lux ind: inducers of Vibrio cholerae quorum light production without autoinducers, primary screen, BH1578 luxS cqsA deficient, single point. V. cholerae BH1578 lux reporter, luminescence, 6 h. activation, % at 18.7 µM. actives 0.16% (n = 350,000). AID 588436, 2011; in the data active = activation mostly above about 9.7%, no sharp cut-off; inconclusive = no clear call, values can overlap the other calls; inactive = mostly below about 3.7%
Numbers without * were called inactive; i = inactive; ? = inconclusive; . = not tested or not shown. Cut-off read from the data, not from the text of the source, unless noted: active = inhibition above about 30%; inconclusive = no clear call, values can overlap the other calls; inactive = below that.

SMILES	Anthrax LF inh2	BoNT-F LC inh	MazEF act	BoNT A protease	Bead autofluor	BH1578 lux ind
CCc1ccc(OCCNC(=O)c2cc(SC)ccc2Cl)cc1	0.0	-2.0	2.1	-0.4	23443*	i
Cc1ccc(Oc2nsnc2N2CCOCC2)cc1	-0.8	-6.1	8.4	-1.0	20142*	i
CCCCC(CC)C(=O)Nc1ccc(C)c(O)c1 (centres undefined)	-6.8	-2.3	3.3	-0.6	4031	-0.1
Cc1nc(Cl)c(C#N)cc1-c1ccccc1	1.9	-2.0	9.8	0.2	19692*	4.6
O=C(NCCCN1CCN(Cc2ccccc2)CC1)c1nnc(Cc2c(F)cccc2Cl)o1	-1.6	3.2	3.4	0.4	19523*	i
Cc1ccc(-c2[nH][nH]c(=O)c(=O)c2N=Nc2ccccc2)cc1	0.1	5.6	-3.4	-0.7	3265	-0.5
Cc1occc1C(=O)Nc1cc(S(=O)(=O)N2CCOCC2)ccc1OC(C)C	-10.6	-11.4	-18.6	-0.5	2996	i
CCOc1cc(C2C(C(=O)OC)=CN(Cc3ccc(Cl)cc3)C=C2C(=O)OC)ccc1O	-7.5	48.0*	1.7	3.5	3776	i
O=C(Nc1ccccc1)c1cccc(N2C(=O)C3C4CC(C(Br)C4Br)C3C2=O)c1 (centres undefined)	-1.4	-4.6	4.5	-2.0	4497	i
Cn1cnnc1SCC(=O)NCCC(c1ccccc1)c1ccccc1	-1.0	-8.5	8.5	-0.4	2429	i
O=[N+]([O-])c1cccnc1N1CCCCC1	-1.4	-0.1	5.7	0.8	22095*	-3.8
Cc1ccc2[nH]cc(C(=O)CN3CCN(c4ccccc4F)CC3)c2c1	-2.7	-1.0	1.3	-0.7	19645*	i
CCN(CC)C(=O)C1=C(C)N(CCCOC)C(=O)C(CC(=O)NCCc2ccccn2)C1 (centres undefined)	-2.8	-3.1	7.9	-0.1	3812	-0.4
COc1ccc(NC(=O)c2cc(C3CCCCN3C(=O)CCc3ccccc3)on2)c(C)c1 (centres undefined)	-3.1	4.9	.	-0.9	2880	i
O=C(Nc1ccc(NC(=O)c2cccs2)c(Cl)c1)c1ccco1	0.6	-0.3	-2.2	0.7	2204	-0.1
Cc1ccc(NC(=O)N2CCN(c3ccccn3)CC2)cc1	-1.0	1.6	2.7	0.7	22825*	-0.2
CCCCC(=O)NC(=S)Nc1ccccc1C(=O)Nc1ccccc1	-8.8	14.6	4.3	?	17346*	-0.5
Cn1c(=O)c2c(nc(CN3CCN(C(=O)c4ccco4)CC3)n2Cc2ccc(Cl)cc2)n(C)c1=O	-4.6	3.3	-7.1	4.3	18363*	11.1
COc1ccc(NC(=O)CCc2ccccc2)cc1NC(=O)c1ccco1	-3.3	-4.5	-7.0	-0.9	19700*	i
COCCNC(=O)c1cn(C)c2ccccc2c1=O	1.5	-2.8	-0.6	0.3	4194	i
O=C(O)c1ccc(/C=N/N2CCN(Cc3cccc4ccccc34)CC2)cc1	2.4	-5.4	-3.8	-1.9	5030	i
CS(=O)(=O)N(CC(=O)Nc1ccccc1Sc1ccccc1)C1CCCCC1	-3.1	-1.5	-13.1	?	22169*	3.8
CCCCOC(=O)C1=C(C)Nc2ncnn2C1c1ccc(OC)c(OC)c1 (centres undefined)	-1.2	-8.6	-3.5	?	21510*	1.4
COCC(=O)Nc1c(C(=O)Nc2ccccc2OC)oc2ccccc12	-1.8	-5.0	5.8	-1.2	23967*	2.7
O=C1CSc2ccc(C(=O)NCCC3=CCCCC3)cc2N1	-0.8	2.3	0.5	?	23017*	-1.4
COc1cc(-n2cnnn2)ccc1S(=O)(=O)N1CCOCC1	0.6	-1.8	-1.8	?	22844*	-3.5

Assay outcomes as filed in PubChem.
